The results in this text go back to PubChem BioAssay AID492965 (The Scripps Research Institute Molecular Screening Center, 2010).

What is called inhibition is the change of the read-out against control, counted positive when it falls.

The campaign covered roughly 1,100 compounds. About 100 (9.1%) were called active. The list is a sample of the results. Unmarked numbers belong to inactive results.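 Rule for the calls: active = inhibition above a per-plate limit, the mean inhibition of that plate's test compounds plus 3 SD (cut at about 25% in these data); inactive = the rest.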

The assay can be described thus: ATP-evoked calcium inhibition in parental CHO, counter-screen for OX1R antagonist project, cell-based, fluorescence, CHO-K1, triplicate (AID 492965).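 Note: 0% = ATP challenge with DMSO and 100% = DMSO without ATP.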 The following applies: parental CHO-K1, ATP-induced calcium, Fluo-8 fluorescence; at 5.6 µM; active compounds read high. (Counterscreens check selectivity or assay interference.)
For the molecule `COc1ccc(/C=C/C(=O)c2ccc(NS(=O)(=O)c3ccc(C)cc3)cc2)cc1O`, the inhibition is 2.08%. On to `COc1ccc2sc(-c3ccc(N(C)C)cc3)c(C#CCO)c2c1`, for which the inhibition was -6.95%. With `CCCc1nc2c(c(=O)c3ccccc3n2C)c(=O)n1C1CCCCCC1` the figure was -3.88%; with `N#Cc1nc(-c2cccc3ccccc23)oc1N`, -11.2%.

Consider `S=c1[nH]nc(-c2cc(-c3ccccc3)n[nH]2)n1/N=C/c1c2ccccc2cc2ccccc12`, for which the inhibition is -7.45%. Regarding `NC(=O)C1=C[C@@H](c2ccc3c(c2)OCO3)C[C@@H](OCCCCO)O1`, the inhibition is -5.99%. The figure for `CCCCCCCC(=O)NC(Nc1ccccc1OC)C(Cl)(Cl)Cl` (stereo not given) is -10.6%; for `CCCN(CC(=O)Nc1ccccc1OC)C(=O)CCC(=O)c1ccc(F)cc1` it is -5.67%; for `COc1cccc(/C=N/NC(=O)c2[nH]nc3c2CCc2ccccc2-3)c1O` it is -10.5%. As for `C=CCn1c(SCC(=O)Nc2nc3ccccc3s2)nnc1-c1ccccc1O`, the inhibition is -4.55%. Turning to `N#CC(=C1SC=CS1)c1nc(-c2ccccc2)cs1`, the inhibition is -3.94%. With `O=C(CCCN1CCc2[nH]c3ccc(F)cc3c2C1)c1ccc(F)cc1` the figure was 26.8% (active). The figure for `CCOC(=O)c1c(-c2ccc(C)cc2C)csc1NC(=O)CSc1nnnn1C` is -6.6%; for `CCOC(=O)c1cccc(NC(=O)CN(c2ccc(C)cc2)S(=O)(=O)c2c(C)noc2C)c1` it is -18.6%. Regarding `O=C(Cn1[nH]c(=O)c2ccccc2c1=O)Nc1cccc(-c2nnc3n2CCCCC3)c1`, the inhibition was -5.39%. The figure for `COc1cc(CN2CC(C)CC(C)C2)cc([N+](=O)[O-])c1O` (stereo not given) is 22.2%; for `CCOc1ccc(CCNC(=O)C(CC)n2nc(C)n3c(cc4sccc43)c2=O)cc1OCC` (stereo not given) it is -2.6%; for `Cc1ccc(S(=O)(=O)N2CCN(c3ncnc4ccccc34)CC2)cc1` it is 50.8% (active). For `O=C1c2ccccc2S(=O)(=O)N1CC(O)Cn1c2ccccc2c2ccccc21` (stereo not given), the inhibition was 4.28%. With `Cc1cc(C(=O)NC2CCCc3c2cnn3-c2cccc(C)c2C)c(C)o1` (stereo not given) the figure was 34% (active). With `N/C(=N\OC(=O)Nc1ccc(Cl)c(Cl)c1)c1ncc(C(F)(F)F)cc1Cl` the figure was 14.7%; with `O=C(Nc1cccc2cccnc12)c1cccc(N2C(=O)CCC2=O)c1`, -5.5%. The figure for `N#C/C(=C1\CCCN1)c1nc(-c2ccccc2)cs1` is 3.08%. As for `Cc1ccc(NC(=O)COc2ccc(-n3ccnc3)cc2)cc1Cl`, the inhibition is 15.7%. The figure for `Cc1cc(-c2ccc(C)c(S(=O)(=O)NC(C)Cc3ccco3)c2)on1` (stereo not given) is -8.08%; for `CCn1c(SCC(=O)c2ccc3ccccc3c2)nnc1-c1cccs1` it is -8.88%. With `COC(=O)c1sccc1NC(=O)CSc1ccccc1NS(=O)(=O)c1cc(Cl)ccc1Cl` the figure was 8.36%. `CC(C)(C)NC(=O)CN(C(=O)c1csnn1)c1ccccc1-c1ccccc1`: the inhibition was -0.67%. With `O=C(N/N=C/c1c(Cl)[nH]c2ccccc12)c1sc2ccccc2c1Cl` the figure was 10.8%. With `Cc1ccc2c(C)c(C(=O)N(C)CCC3CCCCO3)oc2c1C` (stereo not given) the figure was -10%; with `Nc1nc(COC(=O)CCC(=O)c2ccc(Cl)cc2)nc(Nc2ccccc2)n1`, -7.47%. With `CCc1ccccc1OCC(=O)Nc1ccc(C)c(S(=O)(=O)N2CCCCCC2)c1` the figure was 2.45%; with `Cc1cc(N2CCCC2=O)cc(C)c1S(N)(=O)=O`, -0.33%. Regarding `CCCCC(=O)NNC(=S)NC(=O)C(c1ccccc1)c1ccccc1`, the inhibition is 34.8% (active). For the molecule `CC(Oc1ccc2ccccc2c1)C(=O)NNC(=S)NC(=O)c1ccco1` (stereo not given), the inhibition is -8.71%.

Turning to `O=C(OC1CCOC1=O)c1ccc(-c2nc3ccccc3s2)s1` (stereo not given), the inhibition was 10.7%. `Cc1cccc(NS(=O)(=O)c2cccc(C(=O)NNC(=O)c3ccccc3O)c2)c1`: the inhibition was 15.6%. On to `CCOC(=O)N1CCN(C(=O)c2ccc(S(=O)(=O)Nc3cccc(C(F)(F)F)c3)cc2)CC1`, for which the inhibition was 9.17%. With `Cc1cccc(NC(=O)Nc2cccc(Oc3c(F)c(F)c(F)c(F)c3F)c2)c1` the figure was 38.9% (active). The figure for `Cc1ccccc1S(=O)(=O)N1[C@@H](c2cccc(Cl)c2)C(C(=O)O)=CC[C@H]1c1ccc(Cl)cc1` is 13.3%; for `COCc1c(C(=O)OCC(=O)Nc2ccc(OC(F)F)cc2)oc2ccccc12` it is -3.09%. Take `CCOc1ccc(/C=C/C(=O)OCC(=O)c2ccccc2OC)cc1OC`: the inhibition was -17.5%. With `C/C(N)=C(/C#N)C(=O)COC(=O)c1cc(-c2ccc(C)cc2)nc2ccccc12` the figure was -4.89%. `O=C(Nc1cccc(NC(=O)N2CCN(c3ccccc3)CC2)c1)N1CCN(c2ccccc2)CC1`: the inhibition was 6.96%. With `COc1cccc(/C=N/Nc2cc(C)nc(-c3ccccc3O)n2)c1O` the figure was -5.66%.

As for `COc1ccc2[nH]cc(/C=C(/C#N)S(=O)(=O)c3ccccc3)c2c1`, the inhibition is -11.6%. The figure for `CCOC(=O)N1CCN(c2cc(C)c([N+](=O)[O-])cc2F)CC1` is 13.3%; for `O=C(N/N=C/c1sc(N2CCCCC2)nc1-c1cccs1)c1cccnc1` it is -6.04%. As to `COc1cccc(C(=O)NC(=O)Nc2nc(C)cc(C(F)(F)F)n2)c1`, the inhibition was -10.8%. As for `COc1ccccc1CNC(=O)C1CCCN(S(=O)(=O)c2cccc3cccnc23)C1` (stereo not given), the inhibition was -8.22%. With `COc1ccc(N2CC(C(=O)NCCN3C(=O)S/C(=C\c4cccnc4)C3=O)CC2=O)c(OC)c1` (stereo not given), the inhibition was -8.16%. As to `N#C/C(=C/c1ccc(N2CCCCC2)o1)C(=O)NCCc1c[nH]c2ccccc12`, the inhibition was 31.6% (active). With `O=C1C=C(c2ccc(Cl)cc2)C(=O)N1Nc1ccccc1` the figure was 22.4%; with `CC1(C)C2CC=C(/C=N/NC(=O)C3CC3)C1C2` (stereo not given), -15%. With `COc1cc2ccccc2cc1C(=O)Nc1ccc(N2CCOCC2)cc1` the figure was -8.59%; with `CCC(=O)N(C)C(c1ccccc1Cl)c1nnnn1-c1c(C)cccc1C` (stereo not given), -6.17%; with `S=C(NCc1ccc(Cl)cc1)NC12CC3CC(CC(C3)C1)C2`, 14%. The figure for `O=C(NC(Cc1c[nH]c2ccccc12)C(=O)N/N=C/c1ccc(Br)cc1)c1cccs1` (stereo not given) is 3.66%.

On to `Cn1c(N)c(C(=O)COC(=O)c2ccc3ccccc3c2)c(=O)n(C)c1=O`, for which the inhibition was 1.91%.

On to `Cc1cc(C)cc(NC(=O)C2CCCN2S(=O)(=O)c2cccc3cccnc23)c1` (stereo not given), for which the inhibition is -10.6%.

As for `CC1CCCN(CC(O)COCc2ccccc2)C1` (stereo not given), the inhibition is -5.68%. With `CC(=O)Nc1cccc(OCC(=O)/C=C2\N(C)c3ccccc3C2(C)C)c1` the figure was 6.99%; with `CN(c1ccccc1)S(=O)(=O)c1cccc(NC(=O)Cc2ccc(Cl)cc2)c1`, 6.81%. Turning to `CCOc1cc(/C=C(\C#N)c2nc(-c3cccs3)c(NC(C)=O)s2)ccc1O`, the inhibition is 14.1%. With `c1coc(CNc2ncnc3ccccc23)c1` the figure was 26.1% (active).
